Results: the supplement of paper PMC12808144
A number with no mark means an inactive call.

Experiments:
[1] = system: Mel-DCC-11; test: cell viability relative to DMSO control (fraction of DMSO control); higher = less cytotoxic, active = 0.5 or less; details: 1 µM; 120 h
Outline: (§1)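 Three cell types were screened against 315 approved anti-cancer drugs from TargetMol, acoustically pre-spotted in 384-well plates at 1 µM in duplicate over 120 h: NHEM-hTERT immortalized melanocytes (2500/well), patient-derived Mel-DCC-11 and its resistant subline Mel-DCC-11-R (both 1500/well), all in 40 µl per well. The subline was tested alone and with 8 µM of its selecting drug. Viability, measured by luminescence, was normalised to vehicle controls and averaged across duplicates, with ATPlite 1step as the readout.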

[2] = system: NHEM-hTERT; test: as above; details: 1 µM; 120 h
Outline: as §1

[3] = system: Mel-DCC-11-R; test: cell viability relative to DMSO control (fraction of DMSO control); higher = less cytotoxic, active = 0.8 or less; details: 1 µM, 120 h
Outline: as §1

SMILES	cell viability [1]	cell viability [2]	cell viability ([3]; vemurafenib co-treatment 0 µM)	cell viability ([3]; vemurafenib co-treatment 8 µM)
Nc1nc(=S)c2[nH]cnc2[nH]1 [Thioguanine]	0.703	1.06	1.31	0.933
Nc1cccc2c1CN(C1CCC(=O)NC1=O)C2=O (stereo not given) [Lenalidomide]	0.996	0.996	0.713 (active)	1.01
Cc1cn(-c2cc(NC(=O)c3ccc(C)c(Nc4nccc(-c5cnccn5)n4)c3)cc(C(F)(F)F)c2)cn1 [Radotinib]	0.995	1.09	1.19	1.27
CC(O)(P(=O)([O-])O)P(=O)([O-])O.[Na+].[Na+] [Sodium etidronate]	0.955	0.984	0.787 (active)	0.91
O=c1c(-c2ccc(O)cc2)coc2cc(O)cc(O)c12 [Genistein]	1.04	1.1	0.984	1.02
CN(C)c1nc(N(C)C)nc(N(C)C)n1 [Altretamine]	0.88	0.945	0.973	0.92
Cc1ccc(Nc2nccc(N(C)c3ccc4c(C)n(C)nc4c3)n2)cc1S(N)(=O)=O [Pazopanib]	1.68	0.893	1.07	1.13
Nc1nc2[nH]nnc2c(=O)[nH]1 [8-Azaguanine]	1.68	1.08	1.42	1.05
CCN(CC)CCNC(=O)c1c(C)[nH]c(/C=C2\C(=O)Nc3ccc(F)cc32)c1C [Sunitinib]	0.532	0.591	1.16	0.564 (active)
CCc1c2c(nc3ccc(OC(=O)N4CCC(N5CCCCC5)CC4)cc13)-c1cc3c(c(=O)n1C2)COC(=O)[C@]3(O)CC [Irinotecan]	0.988	0.894	0.98	0.694 (active)
CNC(=O)c1ccccc1Sc1ccc2c(/C=C/c3ccccn3)n[nH]c2c1 [Axitinib]	1.51	0.879	0.981	1.03
Nc1ccn([C@@H]2O[C@H](CO)[C@@H](O)[C@@H]2O)c(=O)n1 [Cytarabine]	0.87	0.886	0.654 (active)	0.936
COc1cc([C@@H]2c3cc4c(cc3[C@@H](O[C@@H]3O[C@@H]5CO[C@@H](C)O[C@H]5[C@H](O)[C@H]3O)C3COC(=O)C32)OCO4)cc(OC)c1O (stereo not given in full) [Etoposide]	1.4	0.798	1.26	0.859
COc1cc2c(N3CCN(C(=O)Nc4ccc(OC(C)C)cc4)CC3)ncnc2cc1OCCCN1CCCCC1 [Tandutinib]	1.21	1.15	0.907	1.04
C#C[C@]1(O)CC[C@H]2[C@@H]3CCc4cc(OC5CCCC5)ccc4[C@H]3CC[C@@]21C [Quinestrol]	0.908	0.894	0.953	1
COc1cccc2c1C(=O)c1c(O)c3c(c(O)c1C2=O)C[C@@](O)(C(=O)CO)C[C@@H]3O[C@H]1C[C@H](N)[C@H](O)[C@H](C)O1.Cl [Doxorubicin hydrochloride]	0.133 (active)	0.454 (active)	0.166 (active)	0.171 (active)
CCN(CC)C(=S)SSC(=S)N(CC)CC [Disulfiram]	0.0336 (active)	1.05	0.442 (active)	0.108 (active)
O=c1ccn([C@@H]2O[C@H](CO)[C@@H](O)[C@H]2O)c(=O)[nH]1 [Uridine]	1.11	1.05	0.931	1.09
CN(C)CCOc1ccc(/C(=C(/CCCl)c2ccccc2)c2ccccc2)cc1 [Toremifene]	1.1	0.904	0.887	1.26
COc1cc2c(Oc3ccc4[nH]c(C)cc4c3F)ncnc2cc1OCCCN1CCCC1 [Cediranib]	0.87	0.891	0.853	0.728 (active)
